# ALOX12 inh: ALOX12 (human) lipoxygenase inhibition; 580,000 tested, 1.1% active; P18054; AID 1671190; purified 12hLO, xylenol orange hydroperoxide absorbance; Potency, µM (highest dose often 108 µM), for the others: at the highest dose activity change, negative = inhibition, hits mostly inhibitors
# Target sequence (P18054 whole entry, looked up): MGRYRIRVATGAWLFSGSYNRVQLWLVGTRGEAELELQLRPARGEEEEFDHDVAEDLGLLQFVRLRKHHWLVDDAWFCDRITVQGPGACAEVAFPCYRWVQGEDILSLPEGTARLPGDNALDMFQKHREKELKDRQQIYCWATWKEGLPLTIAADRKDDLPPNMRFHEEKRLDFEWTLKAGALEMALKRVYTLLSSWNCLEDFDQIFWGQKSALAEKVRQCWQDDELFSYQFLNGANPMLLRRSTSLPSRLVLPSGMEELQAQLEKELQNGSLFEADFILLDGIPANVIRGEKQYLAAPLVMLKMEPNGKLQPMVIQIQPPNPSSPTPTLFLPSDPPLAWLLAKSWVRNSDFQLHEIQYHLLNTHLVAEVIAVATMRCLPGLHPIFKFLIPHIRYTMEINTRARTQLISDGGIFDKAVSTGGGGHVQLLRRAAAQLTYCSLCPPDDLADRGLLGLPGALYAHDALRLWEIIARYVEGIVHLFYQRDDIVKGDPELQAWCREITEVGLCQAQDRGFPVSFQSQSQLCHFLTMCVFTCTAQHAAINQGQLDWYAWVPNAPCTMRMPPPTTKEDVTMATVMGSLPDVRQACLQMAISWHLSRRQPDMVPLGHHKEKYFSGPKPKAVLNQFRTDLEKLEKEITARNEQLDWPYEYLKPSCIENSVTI
#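 Hydroperoxide product was detected by ferrous iron/xylenol orange as the 573 to 405 nm absorbance ratio. Arachidonic acid at 40 uM (final) was turned over for 30 min at room temperature by 150 nM human 12hLO, pH 7.0 Hepes buffer, after 15 min compound preincubation.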
# RORgamma inh: blocks mouse ROR gamma transcriptional activity; P51450; Drosophila S2 Gal4-RORgamma UAS-luciferase reporter, 20 h; Potency, µM (doses to about 53.6 µM), without a hit: at the top dose activity change, negative = inhibition, usual class: inhibitors; 310,000 tested, 5.4% active; also: nearly all actives have a fitted effect of over 60% in size
#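 Read-out: Photinus luciferase luminescence; inhibitors lower reporter signal. Insect Schneider cells with Gal4-ROR gamma fusion under metallothionein promoter, UAS reporter; 700 uM final copper sulfate induction, 20 hr, ambient temperature.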
# TDP1 cell CPT: growth inhibition of DT40 Tdp1-/-;hTDP1 cells with camptothecin (screen for TDP1 inhibitors); 420,000 tested, 12% active; chicken DT40 Tdp1-/-;hTDP1 cells + 20 nM CPT, ATP luminescence, 48 h; Potency, µM (titrated, usually from 46.2 µM), for inactives: at the top dose activity change, negative = growth inhibition, actives largely listed as inhibitors; also: nearly all actives have a fitted effect of over 55% in size
#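 Cell growth measured by CellTiter-Glo luminescence after a minimum 48 h, 37 C compound exposure with 20 nM CPT in Tdp1-knockout DT40 cells stably expressing hTDP1, seeded 400/well; qHTS titration format.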
# VP16 counter: inhibits Gal4-VP16 luciferase reporter, ROR gamma counter-screen | Drosophila S2 Gal4-VP16 UAS-luciferase, luminescence, 20 h | Potency, µM (highest dose often 53.6 µM), for inactives: at the top dose activity, negative = inhibition, actives largely listed as inhibitors | 310,000 tested, 3.5% active | AID 2546;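 also: Gal4-VP16 expression switched on by copper sulfate through the metallothionein promoter; nearly all actives have a fitted effect of over 50% in size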
# ELG1 DNA repair: ELG1-dependent DNA repair inhibition | HEK293T ELG1-luciferase reporter, luminescence, 16 h; DNA damage induced by 5-fluorouridine | Potency, µM (titrated, usually from 46.1 µM), without a hit: at the top dose activity change, negative = inhibition, usual class: inhibitors | 330,000 tested, 2.3% active | AID 504467; also: nearly all actives have a fitted effect of over 55% in size
#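 Quantitative HTS, concentration-response format. 2,000 cells/well co-treated with 5-fluorouridine and compound, 16 hr in 5% CO2 at 37 °C; ONE-Glo luminescence read after 30 min.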
# TDP1 cell noCPT: qHTS for Inhibitors of human tyrosyl-DNA phosphodiesterase 1 (TDP1): qHTS in cells in absence of CPT | Potency, µM (highest dose often 46.2 µM), inactives show top-dose activity change, negative = growth inhibition, usual class: inhibitors | AID 686978, 2013 | DT40 Tdp1-/- hTDP1 cells, no CPT, ATP luminescence, 48 h | 420,000 tested, 15% active; also: nearly all actives have a fitted effect of over 55% in size
#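 Chicken DT40 Tdp1-/- cells stably complemented with human TDP1 were seeded at 400 cells/well with DMSO in place of 20 nM camptothecin. After compound pinning, cells grew at least 48 hr at 37 °C; viability read by CellTiter-Glo luminescence.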
# Starred values were filed as active, the others as inactive; ? = inconclusive; . = not tested or not shown; [ ] = remark or other dose. The list is not random: actives were taken first. Their share in the collection is about 15%. Calls follow the shape of the dose curve; as a rule, active = well fitted curve in the direction sought with a large enough effect; inconclusive = small, poorly fitted or top-dose-only effect, or another doubt; inactive = no such curve, though single readings can be large; an effect the other way counts as inactive or inconclusive. % is scaled to controls: 0 for no effect and ±100 for the full control effect; potency is read from the fitted curve at half-maximal effect.
SMILES,ALOX12 inh,RORgamma inh,TDP1 cell CPT,VP16 counter,ELG1 DNA repair,TDP1 cell noCPT
COc1ccc(-c2nnc(SCc3cc(=O)c4cc(C)cc(C)c4[nH]3)n2C)cc1,-21%,.,23µM*,.,.,18µM*
O=C(Nc1cccc(Cl)c1)Nc1nc(-c2ccc(Cl)cc2)cs1,-6%,?,12µM*,-6%,-3%,16µM*
Cc1nc2ccccc2c2oc(C(=O)N3CC(C)CC(C)C3)cc12 (configuration not stated),4%,-18%,?,-6%,-2%,?
Cc1ccc(-c2nn(C)c(=O)c3ccccc23)cc1CNC(=O)c1ccc(Cl)cc1,-8%,.,.,.,.,.
CCN(c1ccccc1)S(=O)(=O)c1ccc(Oc2ccc(-n3ccnc3)cc2)nc1,30%,18%,5.2µM*,-10%,13%,8.2µM*
O=C(Nc1ccc(Br)cc1)c1cc2ccc(O)cc2oc1=O,0%,.,.,.,.,.
O=C(Cc1coc2cc(O)ccc12)N1CCN(S(=O)(=O)c2ccc(Br)cc2)CC1,166%,.,?,.,.,23µM*
CC(C)Cc1cc(C(C)(C)C)ccc1OC(=S)N(C)C,-3%,13µM*,?,1%,6%,?
NC(=O)c1ccc(COC(=O)c2c(F)cccc2F)cc1,21%,.,.,.,.,.
CSCC(=O)N1C[C@@H](NC(=O)Nc2ccc(F)cc2F)C[C@H]1C(=O)N[C@@H](Cc1cccs1)C(N)=O,16%,.,.,.,.,.
O=C(CCCN1C(=O)/C(=C\c2ccccc2)SC1=S)N1CCOCC1,-28%,.,23µM*,.,18µM*,?
S=C(NNc1cccc(Cl)c1)NC1CCCCC1,?,0.32µM*,?,1.4µM*,?,?
Cc1ccccc1C(=O)N1CCC2(C1)C(=O)N(C)c1ccccc12 (configuration not stated),18%,.,.,.,.,.
CCOc1ccc(C(=O)Nc2ccc3oc(-c4ccncc4)nc3c2)cc1,?,.,-21%,.,.,-29%
Fc1ccccc1-c1noc2c1CN(Cc1cccn1-c1nccs1)CC2,-3%,.,.,.,.,.
COc1ccc(/C=C/C(=O)c2ccc(C#N)cc2)cc1F,-1%,.,.,.,.,.
CC1CCCN1c1ccc(C(=O)N2CCC(Oc3cccnc3)CC2)cn1 (configuration not stated),24%,.,.,.,.,.
COc1ccc(C(=O)Nc2ccc(C)c3ncccc23)c(OC)c1,0%,.,.,.,.,.
CCC(=O)N1CCc2cc(CNS(=O)(=O)c3ccc(NC(=O)CC(C)C)cc3)ccc21,-38%,.,21µM*,.,.,18µM*
CC(C)Cn1c(N)c(S(=O)(=O)c2cccs2)c2nc3ccccc3nc21,0%,-14%,16µM*,-17%,?,?
COc1ccc(Cc2c(C3CCCCC3)nc3ccc(Cl)cn23)c(C)c1,?,.,-29%,.,.,?
COc1ccc(C(=O)c2[nH]c(N)c(C(=O)NCCc3c[nH]c4ccccc34)c2-c2ccccc2Br)cc1,0%,.,13µM*,.,.,?
Cc1c(C(=O)Nc2ccc3c(c2)OCCO3)sc2nc(-c3ccccc3)cn12,-5%,53%,8.2µM*,-13%,13µM*,5.8µM*
COC(=O)c1ccccc1NC(=O)CNc1cc(OC)c(OC)cc1C,-5%,0%,?,?,?,18µM*
CC(C)c1cc(=O)oc2c3c4c(cc12)CCCN4CCC3,14%,-35%,16µM*,-3%,-2%,?
SMILES,ALOX12 inh,RORgamma inh,TDP1 cell CPT,VP16 counter,ELG1 DNA repair,TDP1 cell noCPT
COc1ccc(CCN2C(=O)N(c3ccccc3)C(=O)C2CC(=O)Nc2ccccc2)cc1 (configuration not stated),2%,.,?,.,.,26µM*
C=C(C)CSc1cc(C)c(C#N)c2nc3ccccc3n12,?,?,21µM*,4µM*,?,9.2µM*
CN1CCN(CCCNC(=O)c2ccc(/C=C3\Sc4ccccc4N(Cc4ccc(F)cc4)C3=O)cc2)CC1,2%,?,?,-2%[10 µM],-15%,16µM*
O=C1CCCN1CCC12CC3CC(CC(C3)C1)C2,468%,?,?,-19%,-12%,21µM*
Cc1noc(C)c1-c1nc(Nc2ccncc2)c2ccccc2n1,?,8.9µM*,-12%,-3%,.,?
CN(C(=O)CSc1ncnc2scc(-c3ccccc3)c12)C1CCS(=O)(=O)C1 (configuration not stated),3%,?,0%,-2%,-5%,-22%
O=C(N/N=C/c1cccc(O)c1)C1CC1,-23%,.,.,.,.,.
Cc1ccc(NC(=O)CN2C(=O)S/C(=C/c3ccncc3)C2=O)cc1,185%,13%,16µM*,-12%,0%,?
COc1ccc(CCNC(=O)Cn2c(=O)n(-c3ccc(C)c(F)c3)c(=O)c3sccc32)cc1OC,-24%,19%,9.2µM*,7%[10 µM],?,15µM*
CN(C)CCCn1ccnc1C1CCN(C(=O)C2CCCN(C)C2)CC1 (configuration not stated),8%,.,.,.,.,.
O=C1C(NS(=O)(=O)c2ccc(Cl)cc2)=C(N2CCCCC2)C(=O)c2ccccc21,?,-40%,26µM*,?,-25%,18µM*
COC1OC(COC(=O)c2ccccc2)C(OC(=O)c2ccccc2)C1OC(=O)c1ccccc1 (configuration not stated),5%,28%,?,6%,?,?
Cc1ccccc1-c1nc2c(=O)n(C)c(=O)nc-2n(C)n1,.,.,0.71µM*,.,.,0.63µM*
c1ccc(Cc2nnc([C@H]3CCN(CC4CCCCC4)C3)o2)cc1,89%[176 µM],.,.,.,.,.
Cc1nc2ccccc2n1C1CC(=O)N(Cc2ccccc2)C1=O (configuration not stated),0%,-29%,?,6.3µM*,?,-9%
Cn1nc(C(=O)Nc2ncc(Cc3ccc(Cl)cc3)s2)c2ccccc2c1=O,-8%,.,.,.,.,.
CO/N=C/c1ccc(N2CCCC2)c([N+](=O)[O-])c1,0%,5%,2%,17%,-5%,3%
COc1ccc(-c2noc(CCC(=O)N3CCN(c4cccc(Cl)c4)CC3)n2)cc1,-3%,.,?,.,?,23µM*
Cc1ccc(CSc2nnc(COc3ccc(Cl)c(C)c3)n2C)cc1,-20%,.,.,.,.,.

# Screening results (PubChem)
